In PubChem BioAssay (NCATS):
Several values for one entry are separate records, joined by “and”; a condition that tells them apart may be missing. Identical values can stand only once. Records with an inconclusive call do not appear. More than one record can exist for a structure, and the calls need not agree. Activity calls are given as the source filed them. Unless noted, calls follow the shape of the dose curve; as a rule, active = well fitted curve in the direction sought with a large enough effect; inconclusive = small, poorly fitted or top-dose-only effect, or another doubt; inactive = no such curve, though single readings can be large; an effect the other way counts as inactive or inconclusive.

What was measured:
[1] = Primary qHTS for inhibitors of La Crosse Virus (LACV) - induced cell death in SH-SY5Y cells (AID 1508616);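 also: top concentration of the series differs between compounds; 0% = infected DMSO wells and 100% = uninfected DMSO wells; higher means more rescue of cells from virus-induced death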
Summary of the method: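 Protection against LACV-induced cell death is scored in SH-SY5Y cells exposed to compounds and virus (0.01 MOI) for 6 days. Data normalized to virus-infected DMSO wells and virus-free DMSO wells.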

[2] = target: Calcium and integrin-binding protein 1 (Homo sapiens) (UniProt Q99828); assay: Primary qHTS for Identification of Calcium Integrin Binding Protein 1 (CIB1) Competitor (AID 1508620);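 also: GST tagged CIB1 binding a fluorescein labelled alphaIIb integrin peptide tracer; top concentration of the series differs between compounds; % is scaled to controls: 0 for no effect and ±100 for the full control effect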
Summary of the method: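 Fluorescence polarization competition: GST-tagged CIB1 (1 uM final) preincubated with compound 15 min at room temperature, then FITC-labelled alphaIIb peptide (100 nM final) added. After 15 min at room temperature, polarization read at Ex 480/Em 540.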

[3] = Counterscreen qHTS for small molecule stabilizers of the endoplasmic reticulum resident proteome: GLuc-NoTag assay (AID 1508627);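 also: SH-SY5Y cells given compound then 100 nM thapsigargin to empty ER calcium; series mostly up to about 76 µM; 0% = thapsigargin alone and -100% = DMSO vehicle control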
Summary of the method: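 SH-SY5Y cells stably expressing constitutively secreted GLuc without SERCaMP tag, exposed to compound for 19 hr, then to 100 nM thapsigargin for 4 hr at 37C. Medium luciferase was read by coelenterazine luminescence without lysis.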

[4] = Confirmatory qHTS for small molecule stabilizers of the endoplasmic reticulum resident proteome: Secreted ER Calcium Modulated Protein (SERCaMP) assay (AID 1508628); also: nearly all actives have a fitted effect of over 40% in size; also: potency is read from the fitted curve at half-maximal effect
Summary of the method: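 SH-SY5Y cells stably expressing GLuc-SERCaMP, treated 16 h with compound (primary 1.53, 7.67, 38.3 uM; confirmation 11 concentrations, up to 76.6 uM), then 100 nM thapsigargin for 4 h. Secreted Gaussia luciferase in medium read by coelenterazine luminescence.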

[5] = Cell Viability qHTS for small molecule stabilizers of the endoplasmic reticulum resident proteome (AID 1508629); settings: cell viability counter-screen, 100 nM thapsigargin for final 4 h;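 also: human SH-SY5Y neuroblastoma cells carrying the GLuc-SERCaMP reporter; compound exposure about 46 h in total before the viability read; % is scaled to controls: 0 for no effect and ±100 for the full control effect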
[6] = target: Single-stranded DNA cytosine deaminase (Homo sapiens) (UniProt Q9GZX7); assay: Validation qHTS assay for inhibitors of Activation Induced Cytidine Deaminase (AID): AID signal (AID 1347429); also: % is scaled to controls: 0 for no effect and ±100 for the full control effect
Summary of the method: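 Fluorescence at 540 nm excitation and 590 nm emission reports ssDNA cytosine deamination by AID, with UDG in the same well. Compound-treated reactions ran 4 hr at room temperature with DJC20/DJC23 substrate, followed by 30 min NaOH treatment.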

[7] = Primary qHTS for small molecule stabilizers of the endoplasmic reticulum resident proteome: Secreted ER Calcium Modulated Protein (SERCaMP) assay (AID 1508630); also: potency is read from the fitted curve at half-maximal effect
Summary of the method: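 GLuc-SERCaMP-expressing SH-SY5Y cells, pretreated 16 h with compound, are challenged with thapsigargin to empty ER calcium stores; after 4 h, coelenterazine is added directly to the medium and luminescence is imaged.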

[8] = target: Calcium and integrin-binding protein 1 (Homo sapiens) (UniProt Q99828); assay: Validation qHTS for Identification of Calcium Integrin Binding protein 1 (CIB1) Competitor (AID 1508618); also: % is scaled to controls: 0 for no effect and ±100 for the full control effect
Summary of the method: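 Displacement of FITC-alphaIIb peptide (100 nM) from CIB1-GST (1 uM) is monitored by polarization in quantitative HTS format; buffer carries 5 mM CaCl2 and 125 mM NaCl at pH 7.4, incubations are at room temperature.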

[9] = target: Calcium and integrin-binding protein 1 (Homo sapiens) (UniProt Q99828); assay: Confirmatory qHTS for Identification of Calcium Integrin Binding Protein 1 (CIB1) Competitor (AID 1508617); also: % is scaled to controls: 0 for no effect and ±100 for the full control effect; nearly all actives have a fitted effect of over 65% in size
Summary of the method: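 Confirmatory qHTS measures displacement of a FITC-alphaIIb peptide (100 nM) from CIB1-GST (1 uM) by fluorescence polarization. Calcium-containing HEPES buffer, pH 7.4; two 15 min room-temperature incubations.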

[10] = A High-Content qHTS Against Drug Library for the Identification of Small Molecules that Inhibit DYT1 Early Onset Primary Dystonia-Associated Cell Pathology (AID 1645839; calls by dose curve; also: series mostly up to about 46 µM)
Summary of the method: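 Flp-In T-REx 293 cells with tetracycline-inducible EGFP-delE hTOR1A (WT EGFP-hTOR1A as reference), 800 cells/well; compound added with tetracycline, 48 h at 37 C. Fixed, permeabilized cells imaged; %pathology (punctate TorsinA) primary, cell count counterscreen.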

Chain of Calcium and integrin-binding protein 1 (Homo sapiens) (Q99828 whole entry, looked up): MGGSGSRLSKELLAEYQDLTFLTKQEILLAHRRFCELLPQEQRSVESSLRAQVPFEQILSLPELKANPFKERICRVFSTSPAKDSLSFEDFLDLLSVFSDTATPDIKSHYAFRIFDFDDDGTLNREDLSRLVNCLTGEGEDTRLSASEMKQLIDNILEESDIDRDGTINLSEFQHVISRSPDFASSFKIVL
Chain of Single-stranded DNA cytosine deaminase (Homo sapiens) (Q9GZX7 whole entry, looked up): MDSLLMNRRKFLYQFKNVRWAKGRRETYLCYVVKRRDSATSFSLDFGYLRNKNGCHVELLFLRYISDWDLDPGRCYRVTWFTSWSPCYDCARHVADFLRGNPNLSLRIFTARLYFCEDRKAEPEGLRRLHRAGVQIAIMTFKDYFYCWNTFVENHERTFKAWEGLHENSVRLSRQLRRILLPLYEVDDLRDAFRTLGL

S=P(N1CC1)(N1CC1)N1CC1
inactive: Potency [1] | outcome [2] | outcome [3] | Potency [4] | max response [5] 22.2%

Nc1nc(N)c2nc(CNc3ccc(C(=O)NC(CCC(=O)O)C(=O)O)cc3)cnc2n1 (centres undefined)
inactive: outcome [6] | Potency [1] | outcome [2] | Potency [7]

O=C(O)C1CCCN(CCC=C(c2ccccc2)c2ccccc2)C1 (centres undefined)
inactive: outcome [6] | Potency [1] | outcome [8] | outcome [2] | Potency [7]

NCCCC(O)(P(=O)(O)O)P(=O)(O)O
inactive: Potency [1] | outcome [2]

COc1c(N2CCNC(C)C2)c(F)cc2c(=O)c(C(=O)O)cn(C3CC3)c12 (centres undefined)
active: Potency [4] 14.1 µM | Potency [7] 20 µM
inactive: Potency [1] | outcome [2] | outcome [3] | max response [5] -1.18% and 19.6%

O=S(=O)(c1cccc2cnccc12)N1CCCNCC1
inactive: Potency [1] | outcome [2]

COc1ccccc1OCC(O)COC(N)=O (centres undefined)
inactive: Potency [1] | outcome [2] | Potency [7]

N[C@@H](Cc1ccc(O)c(O)c1)C(=O)O
inactive: Potency [1] | outcome [8] | outcome [2] | Potency [7]

Cc1ccc(S(=O)(=O)N[C@@H](Cc2ccccc2)C(=O)CCl)cc1
inactive: outcome [6] | outcome [2] | Potency [7]

Nc1nc(F)nc2c1ncn2[C@@H]1O[C@H](CO)[C@@H](O)[C@@H]1O
inactive: Potency [1] | outcome [2] | Potency [7]

CO[C@@]12[C@H](COC(N)=O)C3=C(C(=O)C(C)=C(N)C3=O)N1C[C@@H]1N[C@@H]12
inactive: Potency [1] | outcome [9] | outcome [2] | Potency [7]

CC(=O)[C@H]1CC[C@H]2[C@@H]3CCC4=CC(=O)CC[C@]4(C)[C@H]3CC[C@]12C
inactive: outcome [6] | Potency [1] | outcome [8] | outcome [2] | Potency [7]

CCN(CC)CC#CCOC(=O)C(O)(c1ccccc1)C1CCCCC1 (centres undefined)
inactive: outcome [6] | Potency [1] | Potency [7]

CNS(=O)(=O)CCc1ccc2[nH]cc(C3CCN(C)CC3)c2c1
inactive: Potency [1] | outcome [8] | outcome [2] | Potency [7]

COc1ncnc(NS(=O)(=O)c2ccc(N)cc2)c1OC
inactive: Potency [1] | outcome [2] | Potency [7]

C[C@@H]1C[C@H]2[C@@H]3CCC4=CC(=O)C=C[C@]4(C)[C@@]3(Cl)[C@@H](O)C[C@]2(C)[C@@]1(OC(=O)c1ccco1)C(=O)CCl
inactive: Potency [1] | outcome [2]

CO[C@@H]1[C@@H](OC(N)=O)[C@@H](O)[C@H](Oc2ccc3c(O)c(NC(=O)c4ccc(O)c(CC=C(C)C)c4)c(=O)oc3c2C)OC1(C)C
inactive: Potency [1] | outcome [2] | max response [5] 49.1% | Potency [10]
31.6 µM (active) and inactive: Potency [7]
active: Potency [4] 35.5 µM

CC(C)NCC(O)c1ccc(NS(C)(=O)=O)cc1 (centres undefined)
inactive: outcome [6] | Potency [1] | outcome [8] | outcome [2] | Potency [7]
